According to PubChem BioAssay (Tox21):
Inconclusive results are not listed. Activity calls are given as the source filed them. Unless noted, calls follow the shape of the full dose curve.

Assays:
[1] = qHTS assay to identify small molecule agonists of the vitamin D receptor (VDR) signaling pathway - cell viability counter screen (AID 743224; active = well fitted curve in the direction sought with a large enough effect in the repeat runs; an effect the other way counts as inactive or inconclusive; also: series mostly up to about 63 µM; nearly all actives have a fitted effect of over 50% in size)
In short: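 Here cell health was gauged by luminescent ATP detection (CellTiter-Glo, 30 min RT) in VDR-bla cells that had been incubated with test compounds for 16 h at 37C and 5% CO2.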

[2] = qHTS assay to identify small molecule agonists of the NFkB signaling pathway (AID 1159509; active = well fitted curve in the direction sought with a large enough effect in the signal ratio in the repeat runs, not every such curve was filed as active; the % refers to the signal ratio; also: series mostly up to about 61 µM)
In short: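 NFkB-bla ME-180 cells with a beta-lactamase reporter under an NF-kB response element were plated overnight, treated with compounds in DMSO for 5 hr at 37 C, then loaded with FRET substrate for 1.5 hr at room temperature.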

[3] = qHTS assay to identify small molecule agonists of the NFkB signaling pathway - cell viability counter screen (AID 1159515); also: series mostly up to about 61 µM; nearly all actives have a fitted effect of over 55% in size
In short: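 5 hr compound treatment of NFkB-bla ME-180 cells (2,000/well, seeded overnight beforehand), followed by reporter substrate for 1.5 hr. CellTiter-Glo added afterward; luminescence after 30 min RT.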

[4] = qHTS assay to identify small molecule agonists of the endoplasmic reticulum stress response signaling pathway (AID 1159516; active = well fitted activation curve with a large enough effect in the signal ratio in the repeat runs, not every such curve was filed as active; the % refers to the signal ratio)
In short: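 Reporter HeLa cells (ESRE-beta-lactamase) underwent 5 hr compound incubation at 37 C and 5% CO2 in quantitative HTS format. Detection followed 2 hr of FRET substrate loading at room temperature.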

[5] = qHTS assay to identify small molecule agonists of the endoplasmic reticulum stress response signaling pathway - cell viability counter screen (AID 1159517);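 also: HeLa cells carrying an ER stress response element beta-lactamase reporter; series mostly up to about 61 µM; nearly all actives have a fitted effect of over 50% in size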
In short: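 Cells, HeLa ESRE-bla; density, 1,500/well; dosing, 5 hr at 37 C, 5% CO2; readout, CellTiter-Glo luminescence after 30 min RT.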

[6] = qHTS assay to identify small molecule antagonists of the retinoid-related orphan receptor gamma (ROR-gamma) signaling pathway - cell viability counter screen (AID 1159520; active = well fitted curve in the direction sought with a large enough effect in the repeat runs; an effect the other way counts as inactive or inconclusive; also: nearly all actives have a fitted effect of over 50% in size)
In short: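 Cytotoxicity was read from cellular ATP (CellTiter-Glo luminescence) after 16 hr at 37 C with 1 uM doxycycline induction. The inducer was added 2 hr after compound transfer to Tet-on ROR gamma CHO cells.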

[7] = molecular target: Nuclear receptor ROR-gamma (Homo sapiens) (UniProt P51449); test: qHTS assay to identify small molecule antagonists of the retinoid-related orphan receptor gamma (ROR-gamma) signaling pathway (AID 1159521; active = well fitted curve in the direction sought with a large enough effect in the repeat runs; an effect the other way counts as inactive or inconclusive; also: top concentration of the series differs between compounds; nearly all actives have a fitted effect of over 50% in size)
In short: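 Antagonist read-out: drop in luminescence (ONE-Glo) from an RORE-LUC reporter in CHO cells with doxycycline-inducible ROR-gamma; 2 hr compound pretreatment, 1 uM doxycycline, 16 hr incubation at 37 C.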

[8] = qHTS assay to identify small molecule agonists of the AP-1 signaling pathway - cell viability counter screen (AID 1159525); also: nearly all actives have a fitted effect of over 55% in size
In short: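 Luminescent ATP readout (Cell Titer Glo, 30 min RT), normalised to DMSO and tetra n-octyl ammonium bromide controls. Cells were ME-180 AP-1-bla in 0.5% dialyzed FBS Opti-MEM, with a 5 h, 37 °C compound exposure.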

[9] = qHTS assay to identify small molecule agonists of the AP-1 signaling pathway (AID 1159526)

Measured: Potency

CCc1cc(OC)c(C[C@H](C)N)cc1OC
inactive: all assays above

COC(=O)c1ccccc1CS(=O)(=O)NC(=O)Nc1nc(OC)cc(OC)n1
not listed: [1]
inactive: all other assays above

C=CCN1CC[C@]23CCCC[C@H]2[C@H]1Cc1ccc(O)cc13
inactive: all assays above

c1ccc2c(c1)CCNC2
inactive: all assays above

CCOC(=O)CCl
inactive: all assays above

CCOC(=O)CC(SP(=S)(OC)OC)C(=O)OCC (stereo not given)
inactive: all assays above

CON(C)C(=O)Nc1ccc(Br)c(Cl)c1
not listed: [1]
inactive: all other assays above

O=C(Cl)c1ccccc1
not listed: [1]
inactive: all other assays above

CN(C)C1CCCCC1
inactive: all assays above

CCC1(c2cccc(O)c2)CCCCN(C)C1 (stereo not given)
not listed: [1]
inactive: all other assays above

O=[N+]([O-])CCO
inactive: all assays above

CCOC(=O)C(SP(=S)(OC)OC)c1ccccc1 (stereo not given)
not listed: [1]
inactive: all other assays above

CNC(=O)Oc1ccccc1C(C)C
inactive: all assays above

N[C@@H]1C[C@H]1c1ccccc1
not listed: [1]
inactive: all other assays above

CCN1CCCC1CNC(=O)C(O)(c1ccccc1)c1ccccc1 (stereo not given)
not listed: [1]
inactive: all other assays above

O=[N+]([O-])c1cccc(CCl)c1
not listed: [1]
inactive: all other assays above

COC(=O)c1ccc(CBr)cc1
inactive: all assays above

CCCCCCC1CCOC1=O (stereo not given)
inactive: all assays above

CN(C)CCN(C)C
inactive: all assays above

Cc1ccc(Cl)c(O)c1
not listed: [1]
inactive: all other assays above

CC(C)(C)C(=O)C(Cl)Cl
inactive: all assays above

CCCOc1nn(C(=O)NS(=O)(=O)c2ccccc2C(=O)OC)c(=O)n1C
inactive: all assays above

CC[C@H](O)C(C[C@H](C)N(C)C)(c1ccccc1)c1ccccc1
inactive: all assays above

O=C1CC(=O)NC(=O)N1
not listed: [1]
inactive: all other assays above

CCCCOC(C)=O
inactive: all assays above

CCC(C(N)=O)N1CCCC1=O (stereo not given)
inactive: all assays above

NCC1(CC(=O)O)CCCCC1
inactive: all assays above

CCCC(C)C1(CC)C(=O)N=C(S)NC1=O (stereo not given)
inactive: all assays above

O=C(O)C(Cl)Br (stereo not given)
not listed: [1]
inactive: all other assays above
